Test results: PubChem BioAssay
“And” between values parts separate entries of the source, which are not always exact repeats. Equal values may be shown once. The source made the active and inactive calls. Unless noted, the rule behind the calls is not given here.

Key:
[1] = compounds altering circadian rhythm period length – cell-based, LOPAC library, luminescence reporter (AID 2774); conditions: circadian reporter cells, at 7 µM, actives lie on both sides;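 note: values are relative to mean of DMSO wells on each plate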
[2] = system: Hepatitis C virus NS3 helicase; assay: blockers of NS3h binding to ssDNA – biochemical, fluorescence polarization, LOPAC1280 library, primary screen (AID 687035; in the data active = inhibition above about 37%); conditions: Purified HCV NS3 helicase, Cy5-dT15 ssDNA binding fluorescence polarization; stronger effect = higher value; concentration not given here
[3] = compounds altering Cy5-DNA-NS3h complex signal – biochemical, LOPAC1280, artefact control for HCV NS3 helicase inhibitor project (AID 687037); conditions: Cy5-DNA-NS3h complex fluorescence interference counterscreen
[4] = system: Aerobactin synthetase IucA (Klebsiella pneumoniae); assay: inhibition of K. pneumoniae IucA enzyme – biochemical, Tocris library, absorbance (AID 1345561); conditions: purified IucA enzyme assay, absorbance (OD) read-out; stronger effect = lower value;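 tested at 8 µM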;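 note: 100% = enzyme without compound and 0% = no enzyme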
[5] = chitosan synthesis blockers in C. neoformans – flow cytometry, Cibacron Brilliant Red staining (AID 1347148); conditions: Cryptococcus neoformans chitosan, stronger effect = lower value; at 10 µM unless noted;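 note: compound exposure lasted three days at 37 degrees C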
[6] = blockers of cellular phospholipid synthesis – cell-based, LOPAC library, screen 4, primary screen (AID 1347384); conditions: animal cells, phospholipid biosynthesis inhibition screen; at 10 µM
[7] = MELAS cybrid and Rieske KO viability enhancers – cell-based, MELAS cybrids, Rieske KO mouse fibroblasts, CellTiter-Glo, primary screen (AID 1508586;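 active = mean z-score across replicates of 1.96 or higher in either the MELAS or the Rieske mutant cell line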;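 note: z relative to plate mean and SD of compound and empty wells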); conditions: low glucose
[8] = galactose survival enhancers in mitochondrial complex I cybrids – cell-based, galactose medium, ATP luminescence, primary screen (AID 1645843;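 active = z-score of at least 1.8 in each of two replicates, scored against plate mean and spread of sample wells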;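 note: positive z means more ATP and so rescue of galactose-driven cybrid death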); conditions: complex I mutant cybrid cells, 72 h, stronger effect = higher value
[9] = viability loss with induced miR-34 in A549 – imaging, A549 dox-inducible miR-34, nuclei and caspase counts, primary screen (AID 1347080;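 active = compounds whose cell count with miR-34 switched on is under 0.7 times the count with it off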); conditions: A549 miR-34 inducible, Hoechst nuclei count, 48 h
[10] = compounds altering viability of human ES cells (AID 493140); conditions: human embryonic stem cell survival screen; stronger effect = higher value;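 note: cells exposed to compounds for four days before counting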
[11] = MELAS cybrid survival, CellTiter-Glo 48 h, stronger effect = higher value
[12] = Rieske KO mouse fibroblast survival, CellTiter-Glo 72 h
[13] = stronger effect = lower value, cell number ratio, induced over uninduced
[14] = measured here: relative caspase fold change +Dox/-Dox
[15] = measured here: total cells with miR-34 induction, stronger effect = lower value
[16] = measured here: total cells without miR-34 induction

Question: For `O=C(Nc1ccccc1)c1cc([N+](=O)[O-])ccc1Cl`, which period change [1] is on record?
Answer: -0.23 h (inactive)

Question: And the inhibition [2]?
Answer: -5% (inactive)

Question: And the fluorescence ratio (interference) [3]?
Answer: 1 (inactive)

Question: What about the remaining activity [4] of the same compound?
Answer: 120% (inactive)

Question: What about the fold fluorescence [5] of the same compound?
Answer: 3.58 [at 180.7 µM] (inactive)

Question: And the outcome [6]?
Answer: inactive

Question: And the z-score [7, 11]?
Answer: -0.372 (inactive)

Question: And the z-score [7, 12]?
Answer: 0.0531

Question: And the z-score [8]?
Answer: -0.715 (inactive) and -0.72 (inactive)

Question: Which inhibition [2] does the source give for `CCCCCCCCCCC(C)(C)C(=O)Nc1c(OC)cc(OC)cc1OC` here?
Answer: -1% (inactive)

Question: And the fluorescence ratio (interference) [3]?
Answer: 1 (inactive)

Question: And the remaining activity [4]?
Answer: 89.7% (inactive)

Question: And the fold change [9, 13]?
Answer: 1.03 (inactive) and 0.876 (inactive)

Question: What about the fold change [9, 14] of the same compound?
Answer: 2.03 and 1.56

Question: And the cell count [9, 15]?
Answer: 8990 and 6930

Question: What about the cell count [9, 16] of the same compound?
Answer: 8710 and 7910

Question: What about the outcome [6] of the same compound?
Answer: inactive

Question: What about the z-score [8] of the same compound?
Answer: -1.29 (inactive) and -0.7 (inactive)

Question: Which inhibition [2] does the source give for `CCCCCCCCc1ccc(-c2ccc(C(=O)O)cc2)cc1` here?
Answer: 0% (inactive)

Question: What about the fluorescence ratio (interference) [3] of the same compound?
Answer: 1 (inactive)

Question: And the remaining activity [4]?
Answer: 95.4% (inactive)

Question: What about the fold change [9, 13] of the same compound?
Answer: 0.939 (inactive) and 0.915 (inactive)

Question: What about the fold change [9, 14] of the same compound?
Answer: 0.89 and 1.73

Question: What about the cell count [9, 15] of the same compound?
Answer: 8400 and 8360

Question: And the cell count [9, 16]?
Answer: 8950 and 9140

Question: What about the outcome [6] of the same compound?
Answer: inactive

Question: What about the z-score [8] of the same compound?
Answer: 0.205 (inactive) and -0.145 (inactive)

Question: For `O=C1NC(=O)c2cc(Nc3ccccc3)c(Nc3ccccc3)cc21`, which inhibition [2] is on record?
Answer: 0% (inactive)

Question: And the fluorescence ratio (interference) [3]?
Answer: 1 (inactive)

Question: And the remaining activity [4]?
Answer: 123% (inactive)

Question: What about the fold change [9, 13] of the same compound?
Answer: 1.14 (inactive) and 0.996 (inactive)

Question: What about the fold change [9, 14] of the same compound?
Answer: 1.65 and 1.45

Question: What about the cell count [9, 15] of the same compound?
Answer: 3180 and 3240

Question: What about the cell count [9, 16] of the same compound?
Answer: 2790 and 3260

Question: And the outcome [6]?
Answer: inactive

Question: And the z-score [8]?
Answer: -1.08 (inactive) and -0.55 (inactive)

Question: Which results are given for `Oc1cc2c(c(Cl)c1O)CCNCC2c1ccccc1` (stereo not given)?
Answer: period change [1]: 0.11 h (inactive); fluorescence ratio (interference) [3]: 0.6 (active); remaining activity [4]: 120% (inactive); fold change [9, 13]: 1.3 (inactive) and 0.885 (inactive); fold change [9, 14]: 0.646 and 0.88; cell count [9, 15]: 5030 and 5850; cell count [9, 16]: 3880 and 6610; outcome [6]: inactive; z-score [8]: 0.1 (inactive) and -0.405 (inactive)

Question: With `Nc1ccc(-c2nc3ccc(-c4nc5ccc(N)cc5[nH]4)cc3[nH]2)cc1` as the compound, how does the inhibition [2] read?
Answer: -5% (inactive)

Question: And the fluorescence ratio (interference) [3]?
Answer: 0.6 (active)

Question: What about the remaining activity [4] of the same compound?
Answer: 107% (inactive)

Question: What about the fold change [9, 13] of the same compound?
Answer: 1.02 (inactive) and 0.968 (inactive)

Question: What about the fold change [9, 14] of the same compound?
Answer: 0.586 and 0.928

Question: What about the cell count [9, 15] of the same compound?
Answer: 11200 and 10100

Question: And the cell count [9, 16]?
Answer: 10900 and 10500

Question: And the outcome [6]?
Answer: inactive

Question: And the z-score [8]?
Answer: 4.82 (active) and 5.54 (active)

Question: For `O=c1onc2cnc3ccccc3n12`, which period change [1] is on record?
Answer: 0.13 h (inactive)

Question: What about the inhibition [2] of the same compound?
Answer: 0% (inactive)

Question: And the fluorescence ratio (interference) [3]?
Answer: 1 (inactive)

Question: What about the remaining activity [4] of the same compound?
Answer: 108% (inactive)

Question: And the fold change [9, 13]?
Answer: 1.09 (inactive) and 0.945 (inactive) and 0.946 (inactive)

Question: And the fold change [9, 14]?
Answer: 1.29 and 1.08 and 0.805

Question: And the cell count [9, 15]?
Answer: 8010 and 5220 and 7630

Question: What about the cell count [9, 16] of the same compound?
Answer: 7350 and 5530 and 8060

Question: What about the outcome [6] of the same compound?
Answer: inactive

Question: And the z-score [8]?
Answer: 0.125 (inactive) and 0.635 (inactive)

Question: For `CC[N+](CC)(CC)CC(=O)Nc1c(C)cccc1C`, which period change [1] is on record?
Answer: 0.065 h (inactive)

Question: And the inhibition [2]?
Answer: -2% (inactive)

Question: And the fluorescence ratio (interference) [3]?
Answer: 1 (inactive)

Question: What about the remaining activity [4] of the same compound?
Answer: 100% (inactive) and 106% (inactive)

Question: And the fold fluorescence [5]?
Answer: 6.95 [at 145.6 µM] (inactive)

Question: What about the outcome [6] of the same compound?
Answer: inactive

Question: And the z-score [8]?
Answer: 0.42 (inactive) and 1.23 (inactive) and 0.065 (inactive)

Question: For `C/C(=C\c1ccc(C(=O)O)cc1)c1ccc2c(c1)C(C)(C)CCC2(C)C`, which period change [1] is on record?
Answer: 0.4 h (inactive)

Question: What about the survival [10] of the same compound?
Answer: 85.2 (inactive)

Question: What about the inhibition [2] of the same compound?
Answer: 0% (inactive)

Question: What about the cell count [9, 15] of the same compound?
Answer: 6410 and 5680 and 8680

Question: And the cell count [9, 16]?
Answer: 6200 and 5870 and 8620

Question: What about the outcome [6] of the same compound?
Answer: inactive

Question: And the z-score [8]?
Answer: 1.45 (inactive) and 1.6 (inactive)

Question: What does the source list for `Cc1ccc2c(c1)C(=O)C1(O)CCN(c3ccccc3)C1=N2` (stereo not given)?
Answer: remaining activity [4]: 119% (inactive); fold change [9, 13]: 0.944 (inactive) and 1.14 (inactive) and 0.93 (inactive); fold change [9, 14]: 1.39 and 0.747 and 0.79; cell count [9, 15]: 2140 and 6710 and 5140; cell count [9, 16]: 2270 and 5900 and 5530; z-score [8]: 0.035 (inactive)

Question: With `C[C@H](NC(=O)/C(C#N)=C/c1ccc(O)c(O)c1)c1ccccc1` as the compound, how does the period change [1] read?
Answer: 0.035 h (inactive)

Question: What about the inhibition [2] of the same compound?
Answer: -1% (inactive)

Question: What about the fluorescence ratio (interference) [3] of the same compound?
Answer: 1 (inactive)

Question: What about the remaining activity [4] of the same compound?
Answer: 111% (inactive)

Question: And the fold change [9, 13]?
Answer: 0.957 (inactive) and 0.876 (inactive)

Question: And the fold change [9, 14]?
Answer: 2.11 and 1.78

Question: And the cell count [9, 15]?
Answer: 6810 and 7420

Question: And the cell count [9, 16]?
Answer: 7120 and 8470

Question: And the outcome [6]?
Answer: inactive

Question: What about the z-score [8] of the same compound?
Answer: -1 (inactive) and -0.545 (inactive)

Question: Which inhibition [2] does the source give for `Nc1nc2c(cnn2CCc2ccccc2)c2nc(-c3ccco3)nn12` here?
Answer: 0% (inactive)

Question: And the fluorescence ratio (interference) [3]?
Answer: 1 (inactive)

Question: What about the remaining activity [4] of the same compound?
Answer: 107% (inactive)

Question: And the fold change [9, 13]?
Answer: 0.995 (inactive) and 1.05 (inactive)

Question: What about the fold change [9, 14] of the same compound?
Answer: 1.09 and 1.04

Question: And the cell count [9, 15]?
Answer: 10300 and 7560

Question: And the cell count [9, 16]?
Answer: 10400 and 7200

Question: What about the outcome [6] of the same compound?
Answer: inactive

Question: What about the z-score [8] of the same compound?
Answer: 0.15 (inactive) and -0.35 (inactive)

Question: For `COc1ccc2c(c1)c(CC(=O)N1CCOCC1)c(C)n2C(=O)c1ccc(Cl)cc1`, which period change [1] is on record?
Answer: -0.115 h (inactive)

Question: What about the survival [10] of the same compound?
Answer: 105 (inactive)

Question: And the remaining activity [4]?
Answer: 123% (inactive)

Question: What about the fold fluorescence [5] of the same compound?
Answer: 2.56 (active)

Question: What about the z-score [7, 11] of the same compound?
Answer: -0.237 (inactive)

Question: And the z-score [7, 12]?
Answer: -0.286

Question: What about the z-score [8] of the same compound?
Answer: -0.295 (inactive)

Question: Which period change [1] does the source give for `O=C(O)c1cc(=O)c2c(Cl)cc(Cl)cc2[nH]1` here?
Answer: -0.065 h (inactive)

Question: What about the inhibition [2] of the same compound?
Answer: -1% (inactive)

Question: What about the fluorescence ratio (interference) [3] of the same compound?
Answer: 1 (inactive)

Question: And the remaining activity [4]?
Answer: 90.4% (inactive)

Question: And the fold change [9, 13]?
Answer: 0.981 (inactive) and 0.957 (inactive)

Question: What about the fold change [9, 14] of the same compound?
Answer: 0.527 and 0.88

Question: What about the cell count [9, 15] of the same compound?
Answer: 10000 and 8540

Question: What about the cell count [9, 16] of the same compound?
Answer: 10200 and 8930

Question: And the outcome [6]?
Answer: inactive

Question: What about the z-score [8] of the same compound?
Answer: 0.135 (inactive) and -0.315 (inactive)
